Laboratory results taken from PubChem BioAssay AID1159580 (chemical genetic matrix, 2015).
“And” between values parts separate entries of the source, which are not always exact repeats. Equal entries are not always repeated. In all, about 5,500 compounds went through this assay and about 2,000 (36%) were called active. About 18% were inconclusive and are not listed. Rule as the data show it: active = normalized growth mostly below about 0.91 (no sharp cut-off); inconclusive = no clear call, values can overlap the other calls; inactive = mostly above about 0.92. This is one part of the list.

Test: chemical genetic growth profiling, strain panel (AID 1159580);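 also: tested at 20 µM; growth read once vehicle control cultures reached saturation at 30 °C; 1 = growth at the plate median or of vehicle wells; lower values mean less growth of the strain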
Conditions: growth OD

Measured: normalized growth

Cc1ccc(O)c(C(CCN(C(C)C)C(C)C)c2ccccc2)c1 (configuration not stated)
inactive: S. cerevisiae deletion strains, locus YAL013W, strain DEP1, hits give low values 1.01 | S. cerevisiae deletion strains, locus YBR021W, strain FUR4, hits give low values 1 | S. cerevisiae deletion strains, locus YBR229C, strain ROT2, hits give low values 1.01 | S. cerevisiae deletion strains, locus YCL029C, strain bik1, hits give low values 0.998 | S. cerevisiae deletion strains, locus YDL035C, strain GPR1, hits give low values 1.01 | S. cerevisiae deletion strains, locus YDL074C, strain BRE1, hits give low values 1.03 | S. cerevisiae deletion strains, locus YDL101C, strain DUN1, hits give low values 1.01 | S. cerevisiae deletion strains, locus YDL134C, strain PPH21, hits give low values 1.02 | S. cerevisiae deletion strains, locus YDL185W, strain tfp1, hits give low values 0.989 | S. cerevisiae deletion strains, locus YDL192W, strain arf1, hits give low values 1 | S. cerevisiae deletion strains, locus YDR101C, strain arx1, hits give low values 0.988 | S. cerevisiae deletion strains, locus YDR150W, strain NUM1, hits give low values 1.01 | S. cerevisiae deletion strains, locus YDR162C, strain NBP2, hits give low values 1 | S. cerevisiae deletion strains, locus YDR318W, strain mcm21, hits give low values 0.991 | S. cerevisiae deletion strains, locus YDR388W, hits give low values 0.983 | S. cerevisiae deletion strains, locus YDR502C, strain sam2, hits give low values 0.996 | S. cerevisiae deletion strains, locus YEL061C, strain CIN8, hits give low values 1.01 | S. cerevisiae deletion strains, locus YER110C, hits give low values 0.995 | S. cerevisiae deletion strains, locus YER155C, strain BEM2, hits give low values 1.01 | S. cerevisiae deletion strains, locus YER167W, strain BCK2, hits give low values 0.994 | S. cerevisiae deletion strains, locus YGL078C, strain dbp3, hits give low values 0.996 | S. cerevisiae deletion strains, locus YGL086W, strain mad1, hits give low values 0.995 | S. cerevisiae deletion strains, locus YGL248W, strain PDE1, hits give low values 1 | S. cerevisiae deletion strains, locus YGR078C, strain PAC10, hits give low values 1.01 | S. cerevisiae deletion strains, locus YGR135W, strain pre9, hits give low values 0.985 | S. cerevisiae deletion strains, locus YGR229C, strain SMI1, hits give low values 0.995 | S. cerevisiae deletion strains, locus YGR252W, strain gcn5, hits give low values 1 | S. cerevisiae deletion strains, locus YHR030C, strain SLT2, hits give low values 1.01 and 1.03 | S. cerevisiae deletion strains, locus YHR079C, strain IRE1 (second series), hits give low values 0.988 | S. cerevisiae deletion strains, locus YHR079C, strain IRE1, hits give low values 0.981 | S. cerevisiae deletion strains, locus YHR094C, strain hxt1, hits give low values 0.987 | S. cerevisiae deletion strains, locus YHR129C, strain ARP1, hits give low values 1.02 | S. cerevisiae deletion strains, locus YHR200W, strain rpn10, hits give low values 0.982 | S. cerevisiae deletion strains, locus YIL066C, strain RNR3, hits give low values 1.02 | S. cerevisiae deletion strains, locus YIL073C, strain SPO22, hits give low values 0.967 | S. cerevisiae deletion strains, locus YIL125W, strain kgd1, hits give low values 0.985 | S. cerevisiae deletion strains, locus YIR030C, strain dcg1, hits give low values 0.993 | S. cerevisiae deletion strains, locus YJL095W, strain BCK1, hits give low values 1.01 | S. cerevisiae deletion strains, locus YJL134W, strain LCB3, hits give low values 1 | S. cerevisiae deletion strains, locus YJL168C, strain set2, hits give low values 0.99 | S. cerevisiae deletion strains, locus YJL187C, strain SWE1 (second series), hits give low values 1.01 | S. cerevisiae deletion strains, locus YJR043C, strain POL32, hits give low values 1 | S. cerevisiae deletion strains, locus YJR066W, strain TOR1, hits give low values 0.958 | S. cerevisiae deletion strains, locus YJR075W, strain HOC1, hits give low values 1 | S. cerevisiae deletion strains, locus YKL009W, strain mrt4, hits give low values 1 | S. cerevisiae deletion strains, locus YKL068W, hits give low values 0.986 | S. cerevisiae deletion strains, locus YKL085W, strain MDH1 (second series), hits give low values 0.99 | S. cerevisiae deletion strains, locus YKL085W, strain MDH1, hits give low values 0.99 | S. cerevisiae deletion strains, locus YKL190W, strain CNB1, hits give low values 1.01 | S. cerevisiae deletion strains, locus YKR001C, strain vps1, hits give low values 0.999 | S. cerevisiae deletion strains, locus YLR039C, strain RIC1, hits give low values 1.06 | S. cerevisiae deletion strains, locus YLR058C, strain SHM2, hits give low values 1.01 | S. cerevisiae deletion strains, locus YLR102C, strain apc9, hits give low values 0.992 | S. cerevisiae deletion strains, locus YLR113W, strain HOG1, hits give low values 1.03 | S. cerevisiae deletion strains, locus YLR262C, strain YPT6, hits give low values 1.05 | S. cerevisiae deletion strains, locus YLR268W, strain sec22, hits give low values 0.984 | S. cerevisiae deletion strains, locus YLR330W, strain CHS5, hits give low values 1.01 | S. cerevisiae deletion strains, locus YLR342W, strain FKS1 (second series), hits give low values 1.01 | S. cerevisiae deletion strains, locus YLR371W, strain rom2, hits give low values 0.972 | S. cerevisiae deletion strains, locus YLR418C, strain cdc73, hits give low values 0.982 | S. cerevisiae deletion strains, locus YML016C, strain PPZ1, hits give low values 1.02 | S. cerevisiae deletion strains, locus YML032C, strain rad52, hits give low values 0.986 | S. cerevisiae deletion strains, locus YML124C, strain tub3, hits give low values 0.991 | S. cerevisiae deletion strains, locus YMR078C, strain ctf18, hits give low values 0.978 | S. cerevisiae deletion strains, locus YMR223W, strain ubp8, hits give low values 0.996 | S. cerevisiae deletion strains, locus YMR263W, strain SAP30, hits give low values 1.01 | S. cerevisiae deletion strains, locus YMR307W, strain GAS1, hits give low values 0.993 | S. cerevisiae deletion strains, locus YNL067W, strain RPL9B, hits give low values 1.01 | S. cerevisiae deletion strains, locus YNL128W, strain TEP1, hits give low values 1 | S. cerevisiae deletion strains, locus YNL153C, strain GIM3, hits give low values 1.01 | S. cerevisiae deletion strains, locus YNL183C, strain NPR1, hits give low values 0.961 | S. cerevisiae deletion strains, locus YNL233W, strain BNI4, hits give low values 1.01 | S. cerevisiae deletion strains, locus YNL250W, strain rad50, hits give low values 0.981 | S. cerevisiae deletion strains, locus YNL271C, strain bni1, hits give low values 0.997 | S. cerevisiae deletion strains, locus YNL298W, strain CLA4, hits give low values 0.974 | S. cerevisiae deletion strains, locus YNL307C, strain MCK1, hits give low values 0.996 | S. cerevisiae deletion strains, locus YNL322C, strain KRE1, hits give low values 1 | S. cerevisiae deletion strains, locus YNR052C, strain pop2, hits give low values 0.988 | S. cerevisiae deletion strains, locus YOL006C, strain TOP1, hits give low values 1.05 | S. cerevisiae deletion strains, locus YOL012C, strain htz1 0.768 | S. cerevisiae deletion strains, locus YOL147C, strain pex11, hits give low values 0.986 | S. cerevisiae deletion strains, locus YOR061W, strain CKA2, hits give low values 1.02 | S. cerevisiae deletion strains, locus YOR069W, strain VPS5, hits give low values 1.01 | S. cerevisiae deletion strains, locus YOR136W, strain idh2, hits give low values 0.983 | S. cerevisiae deletion strains, locus YOR144C, strain elg1, hits give low values 0.981 | S. cerevisiae deletion strains, locus YOR184W, strain ser1, hits give low values 1 | S. cerevisiae deletion strains, locus YOR231W, strain MKK1, hits give low values 1 | S. cerevisiae deletion strains, locus YOR316C, strain cot1, hits give low values 0.985 | S. cerevisiae deletion strains, locus YPL055C, strain LGE1, hits give low values 1.01 | S. cerevisiae deletion strains, locus YPL241C, strain CIN2, hits give low values 1.01 | S. cerevisiae deletion strains, locus YPL256C, strain CLN2, hits give low values 0.992 | S. cerevisiae deletion strains, locus YPR119W, strain clb2, hits give low values 0.98 | S. cerevisiae deletion strains, locus YPR141C, strain kar3, hits give low values 0.985 | S. cerevisiae deletion strains, locus YPR163C, strain tif3, hits give low values 0.977 | S. cerevisiae deletion strains, locus YPR167C, strain met16, hits give low values 0.988 | S. cerevisiae deletion strains, strain wtn01, hits give low values 0.988 | S. cerevisiae strains, strain wild type, hits give low values 1
